The list is not random: actives were taken first. Their share in the collection is about 1.9%.
aDG glyco up: alpha-DG glycosylation activation; Pro5-aDG cells, alpha-DG glycosylation AlphaScreen (IIH6); 0% Pro5, 100% B10-LARGE cell signal; activation, % at 10 µM; actives 0.22% (n = 360,000);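 active = activation of at least 8% versus controls, or a plate z-score of at least 8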;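 note: Pro5 are CHO cells carrying HIG-tagged alpha-DG that lacks glycosylation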
p47phox inh: inhibitors of human p47phox binding; P14598; p47phox/p22phox peptide binding, fluorescence polarization, 2 h; inhibition, % at 24.7 µM; actives 0.53% (n = 220,000);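 active = inhibition above about 30%, limit read from the data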
EBNA-1 inhibitor: blocks EBNA-1 binding to DNA; EBNA-1 DNA binding, fluorescence polarization; inhibition, % at 14.8 µM; actives 0.34% (n = 300,000); in the data active = inhibition above about 28%
ZTA counter: ZTA (EBV) inhibition in EBNA-1 counter-screen; P03206; ZTA-DNA binding, fluorescence polarization; inhibition, % at 11 µM; actives 0.15% (n = 320,000); AID 2234; in the data active = inhibition above about 33%
NR1D1 modulator: Rev-erb alpha (human) modulation. Rev-erbα–FITC-DNA binding, fluorescence polarization, 90 min. activity, % at 10 µM. actives 0.79% (n = 370,000). AID 1259318;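 active = activity above about 14%, limit read from the data; passing the limit was not always enough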
Target sequence (P20393 whole entry, looked up): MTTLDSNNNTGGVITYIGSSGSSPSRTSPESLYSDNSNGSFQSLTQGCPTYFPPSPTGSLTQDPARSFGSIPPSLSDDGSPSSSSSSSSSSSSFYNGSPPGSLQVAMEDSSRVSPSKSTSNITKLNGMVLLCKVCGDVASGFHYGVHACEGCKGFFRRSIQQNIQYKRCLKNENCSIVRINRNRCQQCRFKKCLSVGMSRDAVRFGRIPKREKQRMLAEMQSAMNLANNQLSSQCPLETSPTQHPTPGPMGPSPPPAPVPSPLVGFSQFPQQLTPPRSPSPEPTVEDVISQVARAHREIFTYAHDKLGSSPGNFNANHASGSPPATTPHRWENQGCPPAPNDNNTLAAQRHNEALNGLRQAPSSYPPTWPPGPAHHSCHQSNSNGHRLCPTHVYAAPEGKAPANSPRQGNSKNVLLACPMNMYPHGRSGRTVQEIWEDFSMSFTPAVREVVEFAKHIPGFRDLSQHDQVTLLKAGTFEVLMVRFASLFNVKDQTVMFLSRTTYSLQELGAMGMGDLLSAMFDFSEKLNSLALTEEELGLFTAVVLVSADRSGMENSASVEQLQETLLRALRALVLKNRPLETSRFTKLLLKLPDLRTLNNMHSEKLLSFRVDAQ
PG9 Ab binder: PG9 antibody binding by small molecule | TR-FRET gp120-PG9 antibody binding | inhibition, % at 6.7 µM | actives 0.43% (n = 360,000); in the data active = inhibition above about 8.5%
Large screens that a line does not name were inactive.

COc1ccccc1CNC(=O)NCCCN1CCN(c2ccc(F)cc2)CC1	none (no result: aDG glyco up, p47phox inh, EBNA-1 inhibitor, ZTA counter, PG9 Ab binder)
Cc1ccnc(NC(=O)c2ccc([N+](=O)[O-])s2)c1	aDG glyco up 8.4 (no result: p47phox inh)
O=C(/C=C/c1ccc(F)cc1)Nc1ccc(S(=O)(=O)Nc2ncccn2)cc1	p47phox inh 120.0
CN(C)c1ccc(NC(=O)Oc2ccccc2)cc1	EBNA-1 inhibitor 52.3, ZTA counter active
COC(=O)c1nnn(Cc2ccccc2)c1N	none
COC(=O)c1cc(Nc2cc(C)c3c(O)cccc3n2)cc(C(=O)OC)c1	none
Cc1cc(/C=N/n2cnnc2)c(C)n1-c1ccc(OCc2ccccc2F)cc1	aDG glyco up 5.9
C[C@H](O)[C@@H]1CN2CCc3c([nH]c4c(-c5ccc6c(c5)OCO6)cccc34)[C@@H]2C[C@@H]1N(C)C(=S)NCCc1ccccc1	none (no result: aDG glyco up, p47phox inh, EBNA-1 inhibitor, ZTA counter, PG9 Ab binder)
Cc1cccc(NC(=O)c2ccc([N+](=O)[O-])s2)n1	aDG glyco up 7.2 (no result: p47phox inh)
NC(=O)c1cc(N)ccc1N1CCCC1	p47phox inh 140.3
c1ccc(-c2nc3ccccc3c3nncn23)cc1	p47phox inh 34.7
CCC(=O)c1cn(CC(=O)Nc2ccccc2)c2ccccc12	none (no result: p47phox inh)
COCCCNc1nc2c(c(=O)[nH]c(=O)n2C)n1CC(O)COc1ccccc1C (stereo not given)	none
COc1ccc(/C=N/NC(=O)c2c(C)nc3ccc(Cl)cn23)cc1OC	none (no result: p47phox inh)
COc1ccc(-n2c(COc3ccc(C)cc3)nnc2SCC(=O)Nc2ccc(S(=O)(=O)Nc3cc(C)nc(C)n3)cc2)cc1	none (no result: aDG glyco up, p47phox inh, EBNA-1 inhibitor, ZTA counter, PG9 Ab binder)
Nc1c(C2=NCCO2)nnn1Cc1ccccc1	p47phox inh 43.7
O=C(CSc1nc2sc3c(c2c(=O)n1-c1ccc(Cl)cc1)CCC3)Nc1ccc(C(=O)O)cc1	none (no result: aDG glyco up, p47phox inh, EBNA-1 inhibitor, ZTA counter, PG9 Ab binder)
CCCNc1c(NS(=O)(=O)c2ccc(NC(=O)CC)cc2)c(=O)oc2ccccc12	aDG glyco up 6.5 (no result: p47phox inh)
CCOc1ccc(-n2cc(C(=O)N3CCC(C)CC3)c3cc(OC)c(OC)cc3c2=O)cc1	aDG glyco up 7.5
COC(=O)C1=C[C@@H]([C@@H](C)[C@H](OC)c2ccccc2Br)[C@@H]2OCCC[C@H]12	none (no result: aDG glyco up, p47phox inh, EBNA-1 inhibitor, ZTA counter, PG9 Ab binder)
CCC[C@H]1[C@@H](OC(=O)NCCc2c[nH]c3ccccc23)CC[C@@]23CCCN2C(=O)CCC[C@@H]13	none (no result: aDG glyco up, p47phox inh, EBNA-1 inhibitor, ZTA counter, PG9 Ab binder)
Cc1nc(CCNC(=O)Cc2ccc(F)cc2)cs1	none
CC1=NN(c2ccccc2)C(=O)/C1=C/C=C/c1ccc(N(C)C)cc1	p47phox inh 44.1 (no result: EBNA-1 inhibitor, ZTA counter)
Cc1cc(C)c(S(=O)(=O)N(C)CC(N)=O)c(C)c1	p47phox inh 62.6
Oc1cccc2ccc[n+](CC(O)Cn3c4ccccc4c4ccccc43)c12 (stereo not given)	p47phox inh 38
COc1cccc(CNC2CCC23CCC(C)CC3)c1 (stereo not given)	none (no result: aDG glyco up, p47phox inh, EBNA-1 inhibitor, ZTA counter, PG9 Ab binder)
O=C(CCS(=O)(=O)c1ccccc1)Nc1ccc(F)cc1F	none (no result: aDG glyco up, p47phox inh, EBNA-1 inhibitor, ZTA counter, PG9 Ab binder)
Cc1c([N+](=O)[O-])c(C(=O)Sc2ccc(Br)cc2)nn1C	p47phox inh 39.1
CN1CCN(CCNC(=O)c2ccc3nc(-c4ccc(F)cc4)c(-c4ccc(F)cc4)nc3c2)CC1	aDG glyco up 8.0 (no result: p47phox inh)
CCCCNC(=O)c1cc2n(n1)C(C(F)(F)F)CC(c1ccccc1)N2 (stereo not given)	p47phox inh 57.4
COc1cc(SC)ccc1C(=O)NCc1ccccc1	p47phox inh 76.8
O=S1(=O)c2c(cccc2N2CCC[C@H]2CO)O[C@@H]2CCN1C2	none (no result: aDG glyco up, p47phox inh, EBNA-1 inhibitor, ZTA counter, PG9 Ab binder)
O=C(Cn1nc(-c2ccccc2)c2ccccc21)Oc1ccccc1	none (no result: aDG glyco up, p47phox inh, EBNA-1 inhibitor, ZTA counter, PG9 Ab binder)
N=C(N)SCc1cn(-c2ccccc2)nc1-c1ccc(Br)cc1	p47phox inh 54.3 (no result: EBNA-1 inhibitor, ZTA counter)
COc1ccc(N=Cc2c(O)c3ccccc3n2C(C)=O)cc1	p47phox inh 31.2
COC(=O)C1[C@H]2C[C@H]3c4[nH]c5ccccc5c4CCN3C[C@@H]2CC[C@@H]1O (stereo not given in full)	none (no result: aDG glyco up, p47phox inh, EBNA-1 inhibitor, ZTA counter, PG9 Ab binder)
CC(=O)NCC(=O)NC1CCCc2c1cnn2-c1ccc(C(C)(C)C)cc1 (stereo not given)	none (no result: p47phox inh)
C=CCN(C(=O)CNC(=O)c1cccs1)C(C(=O)NC1CCCCC1)c1cccnc1 (stereo not given)	p47phox inh 46.9
Cc1cc(N=Cc2c(O)ccc3ccccc23)no1	none
COc1ccc(C(=O)Nc2cc(OC)c(Cl)cc2Cl)cc1	none
O=C(O)c1cccc(-n2cccc2/C=C\[N+](=O)[O-])c1	none
O=C(Nc1ccccc1C(=O)O)c1ccc(NC(=O)c2ccc(Br)o2)cc1	p47phox inh 90.4 (no result: PG9 Ab binder)
COc1ccc2cc3cc(C(=O)Nc4ccc5c(c4)OCCO5)oc3nc2c1	p47phox inh 32.3
Cc1cccc(NC(=O)Cn2cc(C(=O)C3CC3)c3ccccc32)c1	none (no result: p47phox inh)
COc1ccccc1CCNC(=O)c1cc(-c2ccncc2)nc2ccc(Br)cc12	p47phox inh 38.6 (no result: EBNA-1 inhibitor, ZTA counter)
Cc1ccc(NC(=S)NC2CC3CCC(C2)N3Cc2ccco2)c(C)c1 (stereo not given)	p47phox inh 37.5
O=c1[nH]c(=S)[nH]c(O)c1N=Nc1ccc(-c2ccccc2)cc1[N+](=O)[O-]	p47phox inh 70.0 (no result: aDG glyco up, EBNA-1 inhibitor, ZTA counter, NR1D1 modulator, PG9 Ab binder)
O=C(c1ccccc1)N1CC[C@H]2[C@H](CCCN2Cc2cc(F)cc(F)c2)C1	none (no result: aDG glyco up, p47phox inh, EBNA-1 inhibitor, ZTA counter, PG9 Ab binder)
Cc1cccc(NC(=O)c2cccc([N+](=O)[O-])c2O)c1C	none (no result: p47phox inh, EBNA-1 inhibitor, ZTA counter)
CC(=O)N1C(=O)C2(C(C#N)=C(N)Oc3n[nH]c(-c4ccccn4)c32)c2ccccc21 (stereo not given)	p47phox inh 150.6
CC[n+]1ccc(C[n+]2ccccc2)c2ccccc21	p47phox inh 78.8
CCC1CCCCN1C(=O)c1cc(COc2ccc3ncccc3c2)on1 (stereo not given)	aDG glyco up 7.6
COc1ccc(CCNC(=O)Cn2nc(C(=O)O)c3ccccc3c2=O)cc1OC	none
CCCc1nc2ccccc2c(=O)n1CC(=O)c1ccccc1	none
COc1ccc(C2C(C(=O)Nc3ccc(Cl)c(Cl)c3)CCC(=O)N2c2ccc(OC)cc2)cc1 (stereo not given)	none (no result: aDG glyco up, p47phox inh, EBNA-1 inhibitor, ZTA counter, PG9 Ab binder)
CCOc1ccc(NC(=O)CCC(=O)NNC(=O)COc2ccc(C)cc2)cc1	none
Nc1ccc(N2CCCCC2)c2nonc12	ZTA counter 56.8
